Measured values reported in PubChem BioAssay (Tox21).
Inconclusive results are not listed. A number with no mark means an inactive call. The source made the active and inactive calls. Calls come from the whole dose curve; as a rule, active = well fitted inhibition curve with a large enough effect in the signal ratio in the repeat runs (not every such curve was filed as active); inconclusive = weak or mixed curves, or effect the other way; inactive = no such curve, though single readings can be large or run the other way; the % refers to the signal ratio.

These compounds were tested against Peroxisome proliferator-activated receptor delta (Homo sapiens) (UniProt Q03181) (assay: qHTS assay to identify small molecule antagonists of the peroxisome proliferator-activated receptor delta (PPARd) signaling pathway (AID 743215;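 note: cells stimulated with agonist L165041 at 300 nM final during compound exposure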)). Conditions: HEK293H PPARd-UAS-bla, beta-lactamase FRET ratio, antagonist, 17 h; series mostly up to 62 µM; ratio activity, negative = inhibition: at the top concentration.
Sequence of Peroxisome proliferator-activated receptor delta (Homo sapiens) (Q03181 whole entry, looked up): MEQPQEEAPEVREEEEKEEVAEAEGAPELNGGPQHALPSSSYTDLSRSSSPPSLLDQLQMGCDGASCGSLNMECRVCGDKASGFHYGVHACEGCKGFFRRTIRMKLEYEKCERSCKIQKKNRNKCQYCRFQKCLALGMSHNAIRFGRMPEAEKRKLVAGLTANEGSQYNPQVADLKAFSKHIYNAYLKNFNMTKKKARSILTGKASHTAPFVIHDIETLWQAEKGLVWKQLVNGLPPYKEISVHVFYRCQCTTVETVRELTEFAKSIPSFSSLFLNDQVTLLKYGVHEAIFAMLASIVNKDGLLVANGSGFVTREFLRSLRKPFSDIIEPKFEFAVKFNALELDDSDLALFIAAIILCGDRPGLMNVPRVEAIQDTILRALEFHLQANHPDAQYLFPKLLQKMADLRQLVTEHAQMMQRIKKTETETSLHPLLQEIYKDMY
Description: U.S. Tox21 Program National Center for Advancing Translational Sciences [NCATS] NIH Chemical Genomics Center [NCGC] U.S. Environmental Protection Agency [EPA] National Institutes of Environmental Health Sciences [NIEHS] National Toxicology Program [NTP] U.S. Food and Drug Administration [FDA] Tox21 Assay Overview: The peroxisome proliferator-activated receptors (PPARs) are lipid-activated transcription factors of the nuclear receptor superfamily with three distinct subtypes namely PPAR alpha, PPAR delta (PPARd) and PPAR gamma. All these subtypes heterodimerizes with Retinoid X receptor (RXR) and have different physiological functions. […] To identify the compounds that inhibit PPAR-delta signaling, GeneBLAzer PPAR delta UAS-bla HEK293H cell line (Invitrogen, Carlsbad, CA, USA) containing a beta-lactamase reporter gene under the control of an Upstream Activator Sequence (UAS) was used to screen the Tox21 compound library.
Tox21 Assay Protocol Summary: PPARd-bla cells were dispensed at 3000 cells/5uL/well in 1536-well black wall/clear bottom plates using a Multidrop Combi (Thermo Fisher Scientific, Waltham, MA) dispenser. After the assay plates were incubated at 37 C and 5% CO2 for 5 h, 23 nL of compounds dissolved in DMSO, positive controls or DMSO only was transferred to the assay plate by a Pintool station (Kalypsys, San Diego, CA), followed by addition of 1ul L165041 (300 nM, final concentration in the wells). The assay plates were incubated at 37 C for 17 h, and then 1 uL of LiveBLAzerTM B/G FRET substrate was added using a Bioraptr Flying Reagent Dispenser (FRD) workstation (Beckman Coulter, Indianapolis, IN, USA). The assay plates were incubated at room temperature for 2 h and fluorescence intensity was measured by an Envision plate reader (PerkinElmer, Shelton, CT).
% is set by controls: 0 for no effect and ±100 for the full control effect.

**Q.** `C[C@@H]1CCN(C(=O)[C@H](CCCN=C(N)N)NS(=O)(=O)c2cccc3c2NC[C@H](C)C3)[C@@H](C(=O)O)C1` was tested. Which “ratio activity, negative = inhibition” value did it give?
**A.** Its value is 10.3%.

**Q.** For `O=C(O)COc1nn(Cc2ccccc2)c2ccccc12`, which “ratio activity, negative = inhibition” value is on record?
**A.** The value was 5.3%.

**Q.** With `CO[Si](CCCOCC1CO1)(OC)OC` (stereo not given) as the compound, how does the Potency read?
**A.** Its Potency is “inactive”.

**Q.** `CC(C)(O)C#CC(C)(C)O` was tested. Which “ratio activity, negative = inhibition” value did it give?
**A.** Its value is 1.39% [at 80.4 µM].

**Q.** How did the “ratio activity, negative = inhibition” value turn out when `COC(=O)c1cc(C(=O)OC)cc(S(=O)(=O)O)c1` was run?
**A.** Its value is -5.64%.

**Q.** How did the “ratio activity, negative = inhibition” value turn out when `O=c1[nH]c(=O)n([C@H]2C[C@H](O)[C@@H](CO)O2)cc1I` was run?
**A.** The value was 8.55%.

**Q.** How did the “ratio activity, negative = inhibition” value turn out when `CC(=O)OCC(CCn1cnc2cnc(N)nc21)COC(C)=O` was run?
**A.** The value was 11.2%.

**Q.** With `CCCN(CCC)CCc1cccc2c1CC(=O)N2` as the compound, how does the “ratio activity, negative = inhibition” value read?
**A.** Its value is 3.67%.

**Q.** How did the “ratio activity, negative = inhibition” value turn out when `CN1CCC(=C2c3ccccc3CC(=O)c3sccc32)CC1` was run?
**A.** The value was -0.286%.

**Q.** How did the “ratio activity, negative = inhibition” value turn out when `O=S(O)CO` was run?
**A.** Its value is 8.02%.

**Q.** How did the “ratio activity, negative = inhibition” value turn out when `CN1CC(=O)NC1=N` was run?
**A.** The value was 0.413%.

**Q.** For `N=C(N)c1ccccc1`, which “ratio activity, negative = inhibition” value is on record?
**A.** The value was 24.1%.

**Q.** Which “ratio activity, negative = inhibition” value does the source give for `C=CCCCCCCCCC=O` here?
**A.** Its value is -2.18%.

**Q.** Which “ratio activity, negative = inhibition” value does the source give for `CCn1ccnc1CC1COc2ccccc2O1` (stereo not given) here?
**A.** Its value is -14.3%.

**Q.** How did the “ratio activity, negative = inhibition” value turn out when `CCCCOCCOCCOCCCC` was run?
**A.** The value was -0.358%.

**Q.** How did the “ratio activity, negative = inhibition” value turn out when `CCOC(=O)[C@H](CCc1ccccc1)N[C@@H](C)C(=O)N1[C@H](C(=O)O)C[C@@H]2CCC[C@@H]21` was run?
**A.** The value was -7.88%.

**Q.** How did the “ratio activity, negative = inhibition” value turn out when `O=C(O)CNC(=O)c1ccc([N+](=O)[O-])cc1` was run?
**A.** Its value is -2.53%.

**Q.** For `CCOC(=O)Nc1ccc(NCc2ccc(F)cc2)nc1N`, which “ratio activity, negative = inhibition” value is on record?
**A.** The value was 5.58%.

**Q.** For `N[C@@H](C(=O)N[C@@H]1C(=O)N2C(C(=O)O)=C(Cl)CS[C@H]12)c1ccccc1`, which ratio activity, negative = inhibition is on record?
**A.** Its ratio activity, negative = inhibition is 0.0649% [at 13.7 µM].

**Q.** Which “ratio activity, negative = inhibition” value does the source give for `NC(=O)c1cn(Cc2c(F)cccc2F)nn1` here?
**A.** Its value is 10.5%.

**Q.** With `Nc1c2c(nc3ccccc13)CCCC2O` (stereo not given) as the compound, how does the “ratio activity, negative = inhibition” value read?
**A.** The value was -3.88%.

**Q.** How did the “ratio activity, negative = inhibition” value turn out when `c1cnc(N2CCN(Cc3ccc4c(c3)OCO4)CC2)nc1` was run?
**A.** Its value is -10.1%.

**Q.** How did the “ratio activity, negative = inhibition” value turn out when `COC(=O)CC(C)=O` was run?
**A.** The value was 2.2%.

**Q.** With `CCO[Si](CCC1CCC2OC2C1)(OCC)OCC` (stereo not given) as the compound, how does the “ratio activity, negative = inhibition” value read?
**A.** Its value is 5.33%.

**Q.** Which “ratio activity, negative = inhibition” value does the source give for `C=CCS(=O)(=O)O` here?
**A.** The value was 15.2%.

**Q.** `Nc1ccccc1S(=O)(=O)O` was tested. Which “ratio activity, negative = inhibition” value did it give?
**A.** The value was 9.39%.

**Q.** Which “ratio activity, negative = inhibition” value does the source give for `NC(=O)COCCN1CCN(C(c2ccccc2)c2ccc(Cl)cc2)CC1` (stereo not given) here?
**A.** Its value is -6.32%.

**Q.** With `Cc1cnc(NS(=O)(=O)c2ccc(N)cc2)nc1` as the compound, how does the “ratio activity, negative = inhibition” value read?
**A.** Its value is -5.43%.

**Q.** Which “ratio activity, negative = inhibition” value does the source give for `CCCN1CCCC[C@H]1C(=O)Nc1c(C)cccc1C` here?
**A.** The value was -15.1%.

**Q.** How did the “ratio activity, negative = inhibition” value turn out when `C=C(C)CS(=O)(=O)O` was run?
**A.** Its value is -1.05%.

**Q.** Which “ratio activity, negative = inhibition” value does the source give for `N=C(N)c1ccc(OCCCOc2ccc(C(=N)N)cc2)cc1` here?
**A.** The value was -13%.

**Q.** How did the “ratio activity, negative = inhibition” value turn out when `CC(=O)Nc1c(I)cc(I)c(C(=O)O)c1I` was run?
**A.** Its value is 1.08%.

**Q.** With `Cn1c(N)c(N=O)c(=O)n(C)c1=O` as the compound, how does the “ratio activity, negative = inhibition” value read?
**A.** Its value is -11.6% [at 80.4 µM].

**Q.** `CCCCCCCCCCCCCCCCC` was tested. Which “ratio activity, negative = inhibition” value did it give?
**A.** Its value is -5.65%.

**Q.** For `CC/C=C\CC/C=C/C(OCC)OCC`, which “ratio activity, negative = inhibition” value is on record?
**A.** Its value is -8.28%.

**Q.** Which “ratio activity, negative = inhibition” value does the source give for `O=c1cc(CO)occ1O` here?
**A.** The value was -3.68%.

**Q.** `C=CCOCC(CC)(CO)COCC=C` was tested. Which “ratio activity, negative = inhibition” value did it give?
**A.** The value was -7.2%.

**Q.** How did the “ratio activity, negative = inhibition” value turn out when `Cc1c(NC(C)C)c(=O)n(-c2ccccc2)n1C` was run?
**A.** Its value is 7.17%.

**Q.** How did the “ratio activity, negative = inhibition” value turn out when `CN(C)CCCSc1ccccc1NC(=O)/C=C/c1ccccc1` was run?
**A.** The value was -14.3%.

**Q.** `COC(=O)C1=C(C)NC(C)=C(C(=O)OC)C1c1ccccc1[N+](=O)[O-]` was tested. Which “ratio activity, negative = inhibition” value did it give?
**A.** Its value is 3.71%.
